# Pf Dd2 growth = inhibitors of Plasmodium falciparum Dd2 growth; P. falciparum Dd2 growth, SYBR Green, 72 h; Potency, µM (doses to about 28.9 µM), for inactives: top-dose activity, negative = inhibition, actives largely listed as inhibitors; 120,000 tested, 4.3% active; active = well fitted inhibition curve with a large enough effect;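 note: plate controls were DMSO vehicle for no effect and reference drug for full effect; nearly all actives have a fitted effect of over 65% in size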
#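 Infected erythrocytes (Dd2, 0.3% parasitemia, 2.5% hematocrit final) are added to compound in RPMI-1640/Albumax II medium, grown 72 h at 37C in low oxygen, then lysed with saponin/Triton-X containing SYBR Green and read by fluorescence.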
# The depositor's hits bear a star; i = inactive; [ ] = remark or other dose. This is one part of a sample in which hits are shown more often than they occur. Potency is the fitted concentration of half-maximal effect.
SMILES,Pf Dd2 growth
O=C1NC(=NC2CCCC2)C2(CCN(Cc3cccnc3)CC2)N1c1cc(F)cc(F)c1,-68%
COc1ccc(Br)c2c1-c1nc(NC(=O)c3ccccc3F)sc1C2,47%
CNC(=O)NC[C@H]1CCN(Cc2scnc2C)C[C@H]1N(C)C,55%
O=C1CC(c2ccccc2)N(C(=O)CNS(=O)(=O)c2ccc3c(c2)OCCO3)CCCCCN1 (centres undefined),i
CN(C)c1ccc(CN(C)C2CCc3ccccc32)cc1 (centres undefined),-17%[44.1 µM]
COCCOC1CCN(S(=O)(=O)c2ccc(F)cc2)CC1,28%
CCCc1ccc(S(=O)(=O)N2CCN(C3CCN(CCOC)C3=O)CC2)cc1 (centres undefined),i
COc1ccc(OC)c([C@@H]2C[C@H](NC(C)=O)C[C@H](Cc3ccccc3)O2)c1,-22%
CN(CC1(C)CCOCC1)C(=O)c1ccc2cc[nH]c2c1,4%
O=C(c1ccoc1)N1CCCC(c2nc(C3CCOCC3)no2)C1 (centres undefined),52%
O=C(c1cccc(O)c1)N1CCCC(CCc2cccc(C(F)(F)F)c2)C1 (centres undefined),i
COCCN1C(=O)c2ccccc2C(C(=O)Nc2nnc(C3CC3)s2)C12CCCCC2 (centres undefined),7.9µM*
COc1ccc(Nc2cc(C(=O)NCCCN(C)C3CCCCC3)c3ccccc3n2)c(OC)c1,8.9µM*
CC1(c2cccnc2)N(Cc2ccccc2)C(=O)OC12CCN(C(=O)C1CCC1)CC2 (centres undefined),-17%[44.1 µM]
COc1cc2c(cc1OC1CCCC1)NC(=O)C21CCN(c2ncccn2)CC1,-7%[44.1 µM]
COc1ccccc1CCN1CCCC(CN(C)C(=O)Nc2ccccc2)C1 (centres undefined),2.2µM*
CCN1C(=O)C2CC3(CCN(C(=O)c4ccc(OC)nc4)CC3)CN2C1=O (centres undefined),-21%
CN(C1CCCCC1)S(=O)(=O)c1ccc2c(c1)c(=O)c(C(=O)N1CCN(c3ccccc3F)CC1)cn2C,0.89µM*
CCOC(=O)N1CCC(NC(=O)c2cnn(-c3cccc(Cl)c3C)c2C2CCN(C(=O)OC(C)(C)C)CC2)CC1,i
CN(CCC1CCOCC1)Cc1ccccc1OCC(O)CN1CCSCC1 (centres undefined),-12%
CCOc1ccc(NC(=O)N2CCc3cc(OC)c(OC)cc3C2CNC(=O)CC(C)C)cc1 (centres undefined),i
O=C1NN=C(C2CC2)C12CCN([S+](=O)([O-])c1cccc(C(F)(F)F)c1)CC2,-12%
CCOCCCNC(=O)N1CCC(Oc2ncccc2C(=O)N(C)C)C1 (centres undefined),-2%
Cc1ccc(NC(=O)C2CCN(S(=O)(=O)c3c(C)noc3C)CC2)cc1C,-9%
CCC[C@H]1CN(S(=O)(=O)c2ccc(-c3ccn[nH]3)o2)C[C@@H]1N,i
SMILES,Pf Dd2 growth
COc1ccc(Cn2c(SCc3ccc(C(=O)NCc4ccc(C)cc4)cc3)nc3cccnc32)cc1,10µM*
COc1ccc(-c2ccnc(N[C@H]3CO[C@H]4[C@@H]3OC[C@@H]4NC(=O)NCc3ccccc3)n2)cc1,5µM*
CCCCN(Cc1ccccc1)Cc1cn[nH]c1-c1ccc(OC)cc1OC,13µM*
CC(C)CCNC(=O)C1c2ccccc2C(=O)N(Cc2ccccc2)C12CCCC2 (centres undefined),-16%
CC1=NOC2(CCN(Cc3ccc(N(C)C)cc3)C2)C1 (centres undefined),i
COc1ccc(N2CCN(c3nc(C(=O)NCc4ccc(C)cc4)cs3)CC2)cc1,-10%
O=C(Nc1ccccc1F)C(Cc1ccccc1)n1cccc1 (centres undefined),5%
CCOC(=O)C1(Cc2ccc(Cl)cc2)CCNCC1,3.5µM*
COCc1cn([C@H]2CO[C@H]3[C@@H]2OC[C@@H]3N)nn1,6%[44.1 µM]
CCOC(=O)c1ccc(N2C(=O)c3n[nH]c(-c4ccco4)c3C2c2cccc(F)c2)cc1 (centres undefined),10µM*
COCCNC(=O)C(NC(=O)c1ccc(OC)cc1)C1CCN(C(=O)c2cccc(C)c2)CC1 (centres undefined),i
CCn1ccc(C(=O)Nc2ccc3ncnc(N4CCCC4)c3c2)n1,i
Cc1ccc(CNC[C@H]2O[C@H](Cc3cc(-c4ccc(F)cc4)on3)CC[C@@H]2O)cc1,-3%[44.1 µM]
Cc1ccc(-c2cnc([C@@H]3COCCN3Cc3cnc[nH]3)[nH]2)cc1,i
COc1ccc(-c2ccc3c(n2)CN(Cc2ccccc2)C(=O)CO3)cc1F,-3%[44.1 µM]
CN(C)c1ccc(-c2ccnc(N[C@H]3CO[C@H]4[C@@H]3OC[C@H]4OC(=O)NCc3ccccc3)n2)cc1,i
COC(=O)Cc1c(C)c2ccc3c(c2oc1=O)CN(Cc1ccccc1OC)CO3,13µM*
C[S+](=O)([O-])CCn1ncc2cc(OCC3CCN(C(=O)OC4CCCC4)CC3)ccc21,-3%
CC(=O)N1CC2(CCCN2CC2CC2)Cc2ccccc21 (centres undefined),10µM*
N#Cc1cccc(CN2Cc3[nH]cnc3C[C@H]2C(=O)NCc2ccco2)c1,-6%[44.1 µM]
CC(C)(C)NC(=O)N1CCC(OC2CCN(S(C)(=O)=O)CC2)CC1,7%
O=C(COc1ccccc1)NC1CCCc2c1[nH]c1ccccc21 (centres undefined),i
O=S(=O)(Nc1nc2n(n1)C(c1ccc(F)cc1)C=C(c1ccccc1)N2)c1ccccc1 (centres undefined),0%
Cc1ccc(-c2nnc(C3CN(C(=O)c4cccc(C)c4)CC34CCOCC4)o2)cc1 (centres undefined),i
COc1ccccc1-c1[nH]nc2ncc(C(=O)N3CCC(c4ccccc4)CC3)nc12,14µM*
SMILES,Pf Dd2 growth
O=C(Cn1c(=O)n(Cc2ccc(C(=O)NCc3ccccc3Cl)cc2)c(=O)c2ccccc21)Nc1ccc(F)c(Cl)c1,10µM*
COC(=O)[C@@H]1Cc2ncn(Cc3ccc(OC)cc3)c2CN1C(=O)c1ccc(F)cc1,-40%[44.1 µM]
COCCNC(=O)[C@@H]1CCC[C@@H](NCC2CC2)CN(C)C(=O)C1,0%[44.1 µM]
CNCC(=O)N1CCC(n2nccc2NC(=O)Nc2ccccc2Cl)CC1,-5%
CNC(=O)[C@@H]1C[C@H](n2cc(CNC(=O)c3ccccc3OC)nn2)CN1,15%
Fc1ccc(-c2noc([C@@H]3Cc4nc[nH]c4CN3Cc3cccs3)n2)cc1Cl,10µM*
O=C(Cn1ccn2nc(-c3ccc(F)cc3)c(CO)c2c1=O)N1CCc2ccccc21,-14%
CC(C)CCN1CCC(N2CCN(S(=O)(=O)c3ccc4c(c3)CCC4)CC2)C1=O (centres undefined),7.1µM*
CCOC(=O)c1c(NC(=O)CSc2cn(CCNC(=O)c3ccc(OCC)cc3)c3ccccc23)sc2c1CCC2,i
Cc1cc(C)c(C(=O)N2CCC(=O)N(CC3CC3)C(C(C)C)C2)cc1C (centres undefined),-19%
O=C(N[C@@H]1C[C@H](Cn2cc(C3CC3)nn2)[C@@H](O)[C@H]1O)c1ccc2c(c1)OCO2,i
CNC(=O)C1(N2CCC[C@H]2C(=O)N(C)CCN(C)C)CCOCC1,22%[44.1 µM]
COCC(=O)N1CCC(O)(c2ccccc2)[C@H](N2CCCC2)C1 (some centres undefined),17%[5.79 µM]
O=C1Nc2ccc(-c3ccccc3F)cc2C(=O)N2C[C@@H](NS(=O)(=O)c3ccc(F)cc3)C[C@@H]12,i

# Source: PubChem
